The text below walks through data of PubChem BioAssay AID1778 (Sanford-Burnham Center for Chemical Genomics, 2009).

A word on the inhibition: it is the relative decrease from the control value, in per cent.

Among all 290,000 compounds or so, about 260 (0.09%) were called active. Cut-off read from the data, not from the text of the source: active = inhibition above about 50%; inactive = the rest. Only a selection was taken, and actives are over-represented in it overall. Measured potencies and affinities stand elsewhere.

Chain of Kappa-type opioid receptor (Homo sapiens) (P41145 whole entry, looked up): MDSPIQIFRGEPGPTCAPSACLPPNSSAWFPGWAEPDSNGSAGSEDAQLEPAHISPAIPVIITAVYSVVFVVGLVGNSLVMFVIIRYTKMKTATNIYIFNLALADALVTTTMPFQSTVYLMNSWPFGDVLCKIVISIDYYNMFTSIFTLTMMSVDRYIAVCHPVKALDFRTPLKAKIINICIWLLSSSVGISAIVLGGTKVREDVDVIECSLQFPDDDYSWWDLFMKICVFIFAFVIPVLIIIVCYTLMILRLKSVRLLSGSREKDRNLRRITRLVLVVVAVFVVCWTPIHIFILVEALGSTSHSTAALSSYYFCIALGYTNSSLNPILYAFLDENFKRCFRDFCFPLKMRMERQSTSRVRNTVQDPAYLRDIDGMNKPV

The assay addresses Kappa-type opioid receptor (Homo sapiens) (UniProt P41145). Briefly: KOR antagonists, beta-arrestin recruitment, cell-based, luminescence, uHTS (AID 1778). The following applies: antagonist mode, active compounds read high; at 10 µM unless noted.
On to `Cc1ccc(NC(=O)CC(C)CC(=O)NCc2ccccc2)cc1Cl` (stereo not given), for which the inhibition is -17.8% (inactive).

With `CCOC(=O)N1CCC(N2CCN(c3cc(C)ccc3C)CC2)CC1`, the inhibition is 11.6% (inactive).

For the molecule `CC1(C)CC(=O)CC(=Nc2ccc3[nH]c(=O)[nH]c3c2)C1`, the inhibition was 17.9% (inactive).

Consider `CN1/C(=C\C=O)C(C)(C)c2ccccc21`, for which the inhibition was -23.9% (inactive).

Turning to `O=C(Nc1cccc([N+](=O)[O-])c1)c1ccccc1`, the inhibition is 2.6% (inactive).

Regarding `O=C(C1=C[C@H](c2ccccc2)C[C@H](OCc2ccc(CO)cc2)O1)N1CCN(Cc2ccc3c(c2)OCO3)CC1`, the inhibition is -13% (inactive).

As for `COc1ccc(NC(=S)NC(NC(=O)c2ccc(Cl)cc2Cl)C(Cl)(Cl)Cl)c([N+](=O)[O-])c1` (stereo not given), the inhibition is 36.4% (inactive).

`C=CCn1c(O)c(N=NC(=S)Nc2cccc(OC)c2)c2ccccc21`: the inhibition is 52.2% (active).

Consider `Cc1nc(-c2noc(-c3ccc(Cl)cc3)n2)c(C(F)(F)F)o1`, for which the inhibition was 31.9% (inactive).

With `N#CCCN(NC1=NS(=O)(=O)c2ccccc21)C(=O)c1ccccc1Br`, the inhibition is 8.1% (inactive).

On to `CC(CN1CCN(C)CC1)OC(=O)c1ccccc1` (stereo not given), for which the inhibition is -12.4% (inactive).

For the molecule `Cc1cccc(N2CCCn3c2nc2c3c(=O)n(CCN3CCOCC3)c(=O)n2C)c1`, the inhibition is -4% (inactive).

For the molecule `COc1ccc(N2CCN(C(=S)NC(=O)c3cccs3)CC2)c([N+](=O)[O-])c1`, the inhibition was 4.6% (inactive).

Turning to `O=C1/C(=C/c2ccc(O)c(O)c2)SC(=S)N1Nc1ccccc1`, the inhibition is 35.5% (inactive).

For `COc1ccc(NC(=O)/C(Cl)=C(/Cl)S(=O)Cc2ccc(Cl)cc2)cn1` (stereo not given), the inhibition was 48.8% (inactive).

In the case of `COc1ccc(NC(=O)C2CC(=O)N(c3ccccc3C)C2)c(OC)c1` (stereo not given), the inhibition was -5% (inactive).

Consider `Oc1c(C(c2cccs2)N2CCN(c3ccccc3)CC2)ccc2cccnc12` (stereo not given), for which the inhibition was 2.5% (inactive).

In the case of `CCOC(=O)c1cc(-c2ccc(N3CCOCC3)cc2)nn1-c1ccc(F)cc1F`, the inhibition was 21.8% (inactive).

Consider `CCOC(=O)c1c(C)[nH]c(C)c1C(=O)CSc1nc2ccccc2c(=O)n1-c1ccc(Cl)cc1`, for which the inhibition was -15.4% (inactive).

Turning to `O=C(Nc1ccc(OC(F)(F)F)cc1)c1ccc2ccccc2n1`, the inhibition was -27.1% (inactive).

On to `CCCCN1C(=O)/C(=C/C=C2\N(C)c3ccccc3C2(C)C)SC1=S`, for which the inhibition was 6.8% (inactive).

Turning to `O=C(Nc1cccc(C(F)(F)F)c1)Oc1ccc(Cl)c2cccnc12`, the inhibition is 65.4% (active).

`CCN(CC)C(=O)Oc1ccc(Cl)c2cccnc12`: the inhibition was 16.1% [at 20 µM] (inactive).

With `Cc1ccc(SCC(=O)N2CCc3ccccc32)cc1`, the inhibition is -4.7% (inactive).

Take `COc1cc2c(cc1OC)C1(CCCC1)CNC2c1ccc([N+](=O)[O-])cc1` (stereo not given): the inhibition is -8.4% (inactive).

With `COc1cc(/C=C2\SC(=S)N(NC(=O)c3ccncc3)C2=O)ccc1O`, the inhibition was 49.4% (inactive).

For the molecule `Cc1ccc(Nc2nc3c(c(=O)[nH]2)CCCC3)cc1`, the inhibition was -0.9% (inactive).

Take `N#Cc1c(C(F)(F)F)cc(-c2ccc(Cl)c(Cl)c2)nc1SCCN1CCOCC1`: the inhibition is -29.4% (inactive).

With `O=C(Nc1ccc(CN2CCS(=O)(=O)CC2)cc1)c1ccccc1`, the inhibition was 0.1% (inactive).

As to `COC(=O)c1sc(N)c(C(=O)OC)c1CSc1nnnn1C`, the inhibition is -5.2% (inactive).

As for `CC(=O)c1cc(-c2ccccc2)[nH]c1N1CCOCC1`, the inhibition was -10.8% (inactive).

For the molecule `Cc1cc(C(c2ccc(C)o2)c2ccc(C)o2)c(O)c([N+](=O)[O-])c1`, the inhibition was -22.8% (inactive).

Regarding `O=C(Nc1cccc(C(=O)O)c1)/C(=C\c1ccccc1)NC(=O)c1cccc2ccccc12`, the inhibition was -20.3% [at 20 µM] (inactive).

Turning to `CCOC(=O)C1CCN(C(=O)c2ccccc2CCc2ccccc2)CC1`, the inhibition was 12.9% (inactive).

`O=C(NC(NC(=S)Nc1cccc(Cl)c1)C(Cl)(Cl)Cl)OCc1ccccc1` (stereo not given): the inhibition is 5.1% (inactive).

Take `CCOC(=O)c1cc2c(ccc3ccccc32)oc1=O`: the inhibition was -26.8% [at 20 µM] (inactive).

In the case of `CCC1CCCCN1C(=O)CSc1nc(N)cc(N)n1` (stereo not given), the inhibition is 0.8% [at 20 µM] (inactive).

`COCc1cc(=O)[nH]c(Nc2nc3ccccc3o2)n1`: the inhibition was 14.7% (inactive).

On to `CC1CC2=C(NC(=S)NC2c2cccc(F)c2)/C(=C/c2cccc(F)c2)C1` (stereo not given), for which the inhibition was 4.5% (inactive).

As to `Cn1ccnc1Sc1cc(NCCCO)c([N+](=O)[O-])c2nonc12`, the inhibition is 41.5% (inactive).

As for `O=[N+]([O-])c1ccc2nc(-c3ccccc3)cc(-c3ccccc3)c2c1`, the inhibition was 14.3% (inactive).

Consider `Cc1cccc(N2CCN(S(=O)(=O)c3cccc4nonc34)CC2)c1C`, for which the inhibition is 3% (inactive).

With `CCOc1cc(/C=N/NC(=O)C(=O)NCCCOC(C)C)cc(Br)c1O`, the inhibition is 4.9% (inactive).

Turning to `Cc1cccc(Nc2nc(N)c([N+](=O)[O-])c(N3CC(C)CC(C)C3)n2)c1` (stereo not given), the inhibition is -15% (inactive).

For `COc1cc(/C=C2/N=C(C3CCCCC3)OC2=O)cc(OC)c1OC`, the inhibition was -1.6% (inactive).

Take `CCN(CC)S(=O)(=O)c1ccc(C(=O)NCC(=O)N/N=C/c2ccccc2OC)cc1`: the inhibition was -11.7% (inactive).

For `CN1/C(=C\C=C2/C(=O)Oc3ccccc3C2=O)C(C)(C)c2ccccc21`, the inhibition is -18.4% (inactive).

On to `CCCCCn1c(SCCCC)nc2c1c(=O)[nH]c(=O)n2C`, for which the inhibition was -43.8% (inactive).

For the molecule `S=c1sc2c(N3CCN(Cc4ccccc4)CC3)ncnc2n1-c1ccccc1`, the inhibition is -18% (inactive).

For `O=C(N/N=C/c1ccoc1)c1cc(Br)ccc1O`, the inhibition was -13.2% (inactive).

On to `COc1ccc(OC)c(-n2c(SCC(C)=O)nnc2-c2cccc(S(=O)(=O)N(C)C)c2)c1`, for which the inhibition is 21.3% (inactive).

On to `O=S(=O)(Nc1ccccc1O)c1cccc2cccnc12`, for which the inhibition is 9.3% (inactive).

On to `C/C(=N\NC(=O)c1c[nH]c2ccccc12)c1ccccn1`, for which the inhibition was 21.4% (inactive).

As for `C/C(=N\NC(N)=S)c1ccccc1`, the inhibition is 11.9% (inactive).

With `Cc1ccc(NC(=O)Cn2cc(S(=O)(=O)c3ccc(F)cc3)c(=O)c3cc(F)ccc32)cc1`, the inhibition was -36.8% (inactive).

With `CCOc1ccc(N=Nc2ccc(O)c3ncccc23)cc1`, the inhibition is 32% (inactive).

On to `CCOC(=O)/C(C#N)=C\c1ccco1`, for which the inhibition was -16.4% (inactive).

Take `CCc1cc2c(=O)[nH]c(-c3ccncc3)nc2s1`: the inhibition is -17.3% (inactive).

Take `Cc1ccc(N=Nc2ccc(O)c3ncccc23)cc1`: the inhibition is -2.4% (inactive).

For `Cc1cc(NC(=O)c2cc(C3CC3)on2)n(-c2ccccc2)n1`, the inhibition is -9.5% (inactive).

Consider `COc1ccccc1N1CCN(Cc2cc3c(cc2Br)OCCO3)CC1`, for which the inhibition is -44.1% (inactive).

In the case of `COc1ccc(CNC(=O)C2CCC(=O)N(CCCN3CCCC3=O)C2)c(OC)c1` (stereo not given), the inhibition was -21.5% (inactive).

With `CCCN(CCC)S(=O)(=O)c1ccc(C(=O)Nc2nnc(-c3cc(OC)cc(OC)c3)o2)cc1`, the inhibition is -91.7% (inactive).

For `CC1Oc2ccccc2C=C1/C=N/NC(=O)c1ccncc1` (stereo not given), the inhibition is 22.3% (inactive).

With `O=[N+]([O-])c1c(Nc2cccc(O)c2)cc(Cl)c2nonc12`, the inhibition was 114% [at 20 µM] (active).

Consider `C/C(=N\NC(=O)c1ccccc1)c1cccc(Br)c1`, for which the inhibition was 21.6% (inactive).

Consider `O=C(CSc1nc2ccsc2c(=O)n1CC1CCC(C(=O)O)CC1)c1ccc(F)cc1` (stereo not given), for which the inhibition was 18.5% (inactive).

Turning to `O=C(C1CC1)N1N=C(c2ccc(F)cc2)CC1(O)C(F)(F)F` (stereo not given), the inhibition is 26.6% [at 20 µM] (inactive).

In the case of `Cc1[nH][nH]c(=O)c1C(c1c(C)[nH][nH]c1=O)c1cn(Cc2ccc(Cl)c(Cl)c2)c2ccccc12`, the inhibition was -8.7% (inactive).

`CC(=O)NC1CC2CCCC(C1)N2Cc1ccc(C)cc1` (stereo not given): the inhibition is -10% (inactive).

Consider `CN(C(=O)c1ccc(S(=O)(=O)c2cccc(Cl)c2)c([N+](=O)[O-])c1)C1CCCCC1`, for which the inhibition was -8.7% (inactive).

As to `COc1ccccc1N=Nc1ccc(O)c2ncccc12`, the inhibition was -19.2% (inactive).

`COc1ccccc1OC(C)C(=O)NNC(=S)NC1CCCC1` (stereo not given): the inhibition was 1.5% (inactive).

Take `Oc1c(/C=N/c2ccccn2)sc2ccccc12`: the inhibition is -1.9% (inactive).

For `CN(C)S(=O)(=O)c1ccc(C(=O)Nc2nnc(-c3cccs3)o2)cc1`, the inhibition is -13% (inactive).

As to `CC(C)Oc1ccc(N2CC(C(=O)Nc3ccccn3)CC2=O)cc1` (stereo not given), the inhibition was 19.8% [at 20 µM] (inactive).

Regarding `Cc1ccc(-c2onc(C)c2C)cc1S(=O)(=O)N1CC(C)Oc2ccccc21` (stereo not given), the inhibition was -11.7% (inactive).

Turning to `COC(=O)CC(N)c1ccc(OC)c2ccccc12` (stereo not given), the inhibition is 15.2% (inactive).

In the case of `NNC(=S)Nc1cccc(Cl)c1`, the inhibition is 18.7% (inactive).

With `COc1cc(-c2[nH]ncc2CN2CCN(Cc3cccs3)CC2)cc(OC)c1OC`, the inhibition is -18.5% (inactive).

For `CC(NC(=O)CN1CCCC1)C12CC3CC(CC(C3)C1)C2` (stereo not given), the inhibition was -12% (inactive).

As for `Cc1sc2nc(-c3ccccn3)[nH]c(=O)c2c1-c1ccccc1`, the inhibition is 49.2% (inactive).

On to `CCOC(=O)c1cc2cc(CC(=O)c3ccc(OCC)cc3O)ccc2o1`, for which the inhibition was -2% (inactive).

For `O=C1CN(C(=O)Cn2ncc(Cl)c(Cl)c2=O)c2ccccc2N1`, the inhibition was 53.5% (inactive).

Take `Cc1ccc(C(=O)N[C@@H](C)CN2C3=NC[C@H](C)N3C[C@H]2Cc2ccc(O)cc2)cc1Br`: the inhibition is 45.3% (inactive).

Consider `O=S(=O)(NCCc1ccccc1)c1ccc(-n2cnnn2)cc1`, for which the inhibition is -7.2% (inactive).

`COC(=O)c1sccc1S(=O)(=O)Nc1ccc(Cl)cc1`: the inhibition is 23.4% (inactive).

`C#CCOCCOCCOCCNc1nc(N2CCN(C(=O)[C@H](Cc3cc4ccccc4[nH]3)n3cc([C@@H](N)Cc4ccc(O)cc4)nn3)CC2)nc(N2CCN(C(=O)[C@H](Cc3cc4ccccc4[nH]3)n3cc([C@@H](N)CC(C)C)nn3)CC2)n1`: the inhibition was 51.3% (active).

For the molecule `Cc1ccc(O)c(CO)n1`, the inhibition was 0.6% (inactive).

For the molecule `NC(=S)Nc1ncc(C(F)(F)F)cc1Cl`, the inhibition was -71.5% [at 20 µM] (inactive).
